{
  "source": "PubChem BioAssay (EPA / NIEHS)",
  "key": {"[1]": {"system": "5-hydroxytryptamine receptor 2C (pig)", "assay": "NVS_GPCR_p5HT2C: NovaScreen (NVS) G Protein-Coupled Receptor Assay for pig Serotonin, 5-Hydroxytryptamine Receptor 2C (5HT2C) (AID 2283288)", "procedure,_shortened": "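Pig choroid plexus membranes; radioligand competitive binding, filter-based scintillation counting, read 1 h after dosing. Primary screen in duplicate at 25 uM; actives then run as concentration series; loss of signal versus DMSO baseline.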"}, "[2]": {"biological_target": "guinea pig Bradykinin Receptor B2 (BK2), BDKRB2 (gene 100135486) (UniProt O70526)", "sequence (O70526 whole entry, looked up)": "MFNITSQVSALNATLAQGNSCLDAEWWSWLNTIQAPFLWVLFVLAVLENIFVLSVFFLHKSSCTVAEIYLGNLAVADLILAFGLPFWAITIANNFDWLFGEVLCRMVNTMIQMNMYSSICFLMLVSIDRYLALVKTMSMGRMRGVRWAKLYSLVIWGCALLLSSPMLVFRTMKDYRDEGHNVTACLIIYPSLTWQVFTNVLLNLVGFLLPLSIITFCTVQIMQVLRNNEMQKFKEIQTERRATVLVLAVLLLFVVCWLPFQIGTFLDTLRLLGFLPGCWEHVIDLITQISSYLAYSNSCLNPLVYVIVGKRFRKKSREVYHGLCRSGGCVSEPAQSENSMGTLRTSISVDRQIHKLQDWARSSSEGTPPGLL", "assay": "NVS_GPCR_gBK2: NovaScreen (NVS) G Protein-Coupled Receptor Assay for guinea pig Bradykinin Receptor B2 (BK2) (AID 2283292)", "procedure,_shortened": "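Radioligand displacement on guinea pig ileum membranes for 1 h, read by filter-based scintillation counting; loss of signal relative to DMSO. Compounds were screened in duplicate at 25 uM, and those passing the threshold were retested in concentration-response up to 50 uM.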"}, "[3]": {"biological_target": "human Opioid Receptor Mu (Opiate Mu), OPRM1 (gene 4988) (UniProt P35372)", "sequence (P35372 whole entry, looked up)": "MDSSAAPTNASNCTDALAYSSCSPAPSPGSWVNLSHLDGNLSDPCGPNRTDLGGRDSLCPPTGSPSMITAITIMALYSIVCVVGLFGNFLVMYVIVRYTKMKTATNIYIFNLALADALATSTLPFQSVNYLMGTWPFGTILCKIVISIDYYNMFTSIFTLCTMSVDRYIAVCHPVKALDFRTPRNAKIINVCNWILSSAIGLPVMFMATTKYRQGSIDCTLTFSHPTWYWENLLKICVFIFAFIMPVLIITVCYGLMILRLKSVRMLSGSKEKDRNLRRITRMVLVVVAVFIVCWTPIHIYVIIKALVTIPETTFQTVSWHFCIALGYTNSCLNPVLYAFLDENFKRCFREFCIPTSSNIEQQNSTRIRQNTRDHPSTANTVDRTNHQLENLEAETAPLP", "assay": "NVS_GPCR_hOpiate_mu: NovaScreen (NVS) G Protein-Coupled Receptor Assay for human Opioid Receptor Mu (Opiate Mu) (AID 2283290)", "procedure,_shortened": "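Cell-free radioligand binding to membranes from CHO cells expressing the receptor; bound tracer measured by filter-based scintillation counting 2.5 hours after dosing. Loss of signal versus DMSO baseline reflects displacement; primary screen at 25 uM in duplicate, actives followed up in concentration series.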"}, "[4]": {"biological_target": "mouse Cholecystokinin, CCK2 Receptor (CCKB), Cckbr (gene 12426) (UniProt P56481)", "sequence (P56481 whole entry, looked up)": "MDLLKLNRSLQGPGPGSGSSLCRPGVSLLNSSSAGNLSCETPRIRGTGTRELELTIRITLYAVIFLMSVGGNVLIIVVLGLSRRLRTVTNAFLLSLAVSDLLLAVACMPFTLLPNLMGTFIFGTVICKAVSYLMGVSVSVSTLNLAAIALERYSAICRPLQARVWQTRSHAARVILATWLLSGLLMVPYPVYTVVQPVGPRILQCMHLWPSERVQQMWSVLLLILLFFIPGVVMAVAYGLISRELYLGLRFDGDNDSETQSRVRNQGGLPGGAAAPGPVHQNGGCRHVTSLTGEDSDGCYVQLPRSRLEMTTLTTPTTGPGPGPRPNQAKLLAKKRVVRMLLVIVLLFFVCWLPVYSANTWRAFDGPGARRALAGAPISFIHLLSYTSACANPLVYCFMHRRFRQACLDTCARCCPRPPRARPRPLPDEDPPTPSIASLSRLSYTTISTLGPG", "assay": "NVS_GPCR_mCKKBCentral: NovaScreen (NVS) G Protein-Coupled Receptor Assay for mouse Cholecystokinin, CCK2 Receptor (CCKB) (AID 2283293)", "procedure,_shortened": "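Radioligand displacement binding on mouse forebrain membranes, 2 h exposure, filter-based scintillation counting. Primary screen in duplicate at 25 uM; actives (e.g. ≥30% inhibition) retested in concentration-response up to 50 uM; loss of binding signal relative to DMSO.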"}, "[5]": {"biological_target": "guinea pig Serotonin, 5-Hydroxytryptamine Receptor 4 (5HT4), HTR4 (gene 100135548) (UniProt O70528)", "sequence (O70528 whole entry, looked up)": "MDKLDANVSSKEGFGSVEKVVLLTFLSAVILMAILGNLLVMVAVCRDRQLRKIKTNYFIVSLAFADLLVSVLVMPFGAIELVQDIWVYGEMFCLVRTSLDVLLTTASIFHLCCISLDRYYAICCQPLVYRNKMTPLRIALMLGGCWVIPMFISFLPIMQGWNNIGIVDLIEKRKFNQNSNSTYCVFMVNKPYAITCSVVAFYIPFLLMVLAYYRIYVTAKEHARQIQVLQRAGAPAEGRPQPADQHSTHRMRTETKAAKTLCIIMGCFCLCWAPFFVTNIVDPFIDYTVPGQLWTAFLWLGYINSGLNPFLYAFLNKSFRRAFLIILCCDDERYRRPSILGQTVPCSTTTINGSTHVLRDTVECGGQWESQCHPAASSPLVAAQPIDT", "assay": "NVS_GPCR_g5HT4: NovaScreen (NVS) G Protein-Coupled Receptor Assay for guinea pig Serotonin, 5-Hydroxytryptamine Receptor 4 (5HT4) (AID 2283294)", "procedure,_shortened": "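Guinea pig striatal membranes; radioligand competitive displacement, filtration and scintillation counting after 1 h. Primary screen in duplicate at 25 uM; actives then tested in concentration series; loss of binding signal fitted relative to DMSO.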"}, "[6]": {"system": "guinea pig Atrionatriuretic Peptide Receptor A (ANPA), gene 100135578", "assay": "NVS_GPCR_gANPA: NovaScreen (NVS) G Protein-Coupled Receptor Assay for guinea pig Atrionatriuretic Peptide Receptor A (ANPA) (AID 2283291)", "description": "NVS_GPCR_gANPA is a biochemical, single-readout assay that uses extracted gene-proteins from Guinea pig cerebellar membranes in a tissue-based cell-free assay. Measurements were taken 1 hour after chemical dosing in a 96-well plate.NVS_GPCR_gANPA is one of one assay component(s) measured or calculated from the NVS_GPCR_gANPA assay. It is designed to make measurements of radioligand binding, a form of binding reporter, as detected with scintillation counting signals by Filter-based radiodetection technology.Data from the assay component NVS_GPCR_gANPA was analyzed into 1 assay endpoint. This assay endpoint, NVS_GPCR_gANPA, was analyzed in the positive analysis fitting direction relative to DMSO as the negative control and baseline of activity. Using a type of binding reporter, loss-of-signal activity can be used to understand changes in the binding as they relate to the gene Nppa. Furthermore, this assay endpoint can be referred to as a primary readout, because the performed assay has only produced 1 assay endpoint. To generalize the intended target to other relatable targets, this assay endpoint is annotated to the lyase intended target family, where the subfamily is guanylyl cyclase.\nBinding assays used specific radioligands (tritiated, iodinated) with non-radioactive competitive displacement ligands in agonist or antagonist protocols (as indicated) and various reference compounds and inhibitors to titrate specific binding to receptors and transporters. Most enzyme assays (CYPs, kinases, phosphatases, proteases, HDACs) used recombinant protein and specific substrates (fluorescence mostly, some colorimetric and radioactive) and inhibitors, followed by a biochemical separation of substrate and product. All assays for the biochemical HTS were initially run in duplicate at a single concentration (10 uM for CYP450 assays and 25 uM for all others). […]"}, "[7]": {"system": "rat Adrenergic, Alpha 1B Receptor (Adra1B), gene 24173", "assay": "NVS_GPCR_rAdra1B: NovaScreen (NVS) G Protein-Coupled Receptor Assay for rat Adrenergic, Alpha 1B Receptor (Adra1B) (AID 2283297)", "procedure,_shortened": "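Rat liver membranes, radioligand displacement with filter-based scintillation detection, 1 h incubation. Primary screen in duplicate at 25 uM; actives retested in concentration series; activity relative to DMSO.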"}, "[8]": {"biological_target": "rat Adrenergic Receptor, Beta (Adrb), Non-selective Binding, Adrb1 (gene 24925) (UniProt P18090)", "sequence (P18090 whole entry, looked up)": "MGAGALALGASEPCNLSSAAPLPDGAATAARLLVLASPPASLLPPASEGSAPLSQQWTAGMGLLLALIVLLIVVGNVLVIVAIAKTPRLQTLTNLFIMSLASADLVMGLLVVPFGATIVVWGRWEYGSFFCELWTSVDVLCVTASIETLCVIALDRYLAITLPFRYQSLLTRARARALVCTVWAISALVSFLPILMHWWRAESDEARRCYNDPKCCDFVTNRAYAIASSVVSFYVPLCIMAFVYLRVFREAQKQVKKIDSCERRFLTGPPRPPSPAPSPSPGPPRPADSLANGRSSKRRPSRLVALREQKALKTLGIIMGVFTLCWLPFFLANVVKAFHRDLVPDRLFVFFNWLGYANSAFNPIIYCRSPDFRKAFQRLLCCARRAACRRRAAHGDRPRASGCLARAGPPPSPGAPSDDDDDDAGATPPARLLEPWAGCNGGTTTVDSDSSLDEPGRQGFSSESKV", "assay": "NVS_GPCR_rAdrb_NonSelective: NovaScreen (NVS) G Protein-Coupled Receptor Assay for rat Adrenergic Receptor, Beta (Adrb), Non-selective Binding (AID 2283298)", "description": "NVS_GPCR_rAdrb_NonSelective is a biochemical, single-readout assay that uses extracted gene-proteins from Rat cortical membranes in a tissue-based cell-free assay. Measurements were taken 1 hour after chemical dosing in a 48-well plate.NVS_GPCR_rAdrb_NonSelective is one of one assay component(s) measured or calculated from the NVS_GPCR_rAdrb_NonSelective assay. It is designed to make measurements of radioligand binding, a form of binding reporter, as detected with scintillation counting signals by Filter-based radiodetection technology.Data from the assay component NVS_GPCR_rAdrb_NonSelective was analyzed into 1 assay endpoint. This assay endpoint, NVS_GPCR_rAdrb_NonSelective, was analyzed in the positive analysis fitting direction relative to DMSO as the negative control and baseline of activity. Using a type of binding reporter, loss-of-signal activity can be used to understand changes in the binding as they relate to the gene Adrb1. Furthermore, this assay endpoint can be referred to as a primary readout, because the performed assay has only produced 1 assay endpoint. To generalize the intended target to other relatable targets, this assay endpoint is annotated to the gpcr intended target family, where the subfamily is rhodopsin-like receptor. […]"}, "[9]": {"biological_target": "rat Adrenergic, Alpha 1, Non-selective Receptor (Adra1), Adra1a (gene 29412) (UniProt P43140)", "sequence (P43140 whole entry, looked up)": "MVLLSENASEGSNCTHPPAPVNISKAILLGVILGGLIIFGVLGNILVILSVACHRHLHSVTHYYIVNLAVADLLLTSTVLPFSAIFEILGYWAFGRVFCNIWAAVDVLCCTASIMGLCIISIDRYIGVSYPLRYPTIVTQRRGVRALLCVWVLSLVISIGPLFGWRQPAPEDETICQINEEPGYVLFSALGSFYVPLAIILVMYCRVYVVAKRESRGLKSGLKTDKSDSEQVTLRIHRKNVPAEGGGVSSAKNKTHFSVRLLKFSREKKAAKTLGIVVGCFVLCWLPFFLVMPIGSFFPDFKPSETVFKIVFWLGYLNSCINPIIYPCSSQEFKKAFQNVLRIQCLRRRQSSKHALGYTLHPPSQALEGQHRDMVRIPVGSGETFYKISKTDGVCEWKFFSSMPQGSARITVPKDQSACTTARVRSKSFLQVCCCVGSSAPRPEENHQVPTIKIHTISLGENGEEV", "assay": "NVS_GPCR_rAdra1_NonSelective: NovaScreen (NVS) G Protein-Coupled Receptor Assay for rat Adrenergic, Alpha 1, Non-selective Receptor (Adra1) (AID 2283289)", "procedure,_shortened": "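Rat forebrain membranes; radioligand displacement read by filter-based scintillation counting 1 h after dosing. Primary screen in duplicate at 25 uM; hits (e.g. ≥30% inhibition) rerun as concentration–response to 50 uM max. Fitted versus DMSO.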"}, "[10]": {"system": "rabbit Platelet Activating Factor Receptor (PAF), gene 100354046", "assay": "NVS_GPCR_rabPAF: NovaScreen (NVS) G Protein-Coupled Receptor Assay for rabbit Platelet Activating Factor Receptor (PAF) (AID 2283287)", "procedure,_shortened": "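Rabbit platelet membrane preparation; radioligand displacement read by filter-based scintillation counting 1 h after dosing, loss of signal versus DMSO. Primary screen in duplicate at 25 uM, actives followed up in concentration series.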"}},
  "note": "Records with an inconclusive call do not appear. The source made the active and inactive calls. The calls were made as follows: active = hit-call score of the fitted dose curve at least 0.9, where 1 is the maximum; inconclusive = response in the unintended direction; inactive = score below 0.9.",
  "data": [
    {"compound": "Cc1ccc(O)c(C)c1", "values": [
      {"measurement": "outcome", "setting": "[1]", "value": "inactive"},
      {"measurement": "outcome", "setting": "[2]", "value": "inactive"}
    ]},
    {"compound": "CC(C)(c1ccccc1)c1ccc(O)cc1", "values": [
      {"measurement": "AC50", "setting": "[1]", "value": "17.9 µM (active)"},
      {"measurement": "AC50", "setting": "[3]", "value": "11.8 µM (active)"},
      {"measurement": "AC50", "setting": "[4]", "value": "18.5 µM (active)"},
      {"measurement": "AC50", "setting": "[5]", "value": "23.7 µM (active)"}
    ]},
    {"compound": "O=C(O)C(F)(F)C(F)(F)C(F)(F)C(F)(F)C(F)(F)C(F)(F)C(F)(F)C(F)(F)C(F)(F)F", "values": [
      {"measurement": "AC50", "setting": "[3]", "value": "25 µM (active)"}
    ]},
    {"compound": "O=S(=O)(O)C(F)(F)C(F)(F)C(F)(F)C(F)(F)C(F)(F)C(F)(F)F", "values": [
      {"measurement": "outcome", "setting": "[6]", "value": "inactive"}
    ]},
    {"compound": "O=C(N[C@H]1CN2CCC1CC2)c1cc2ccoc2cn1", "values": [
      {"measurement": "AC50", "setting": "[5]", "value": "16.4 µM (active)"},
      {"measurement": "AC50", "setting": "[7]", "value": "11 µM (active)"},
      {"measurement": "outcome", "setting": "[8]", "value": "inactive"}
    ]},
    {"compound": "C[C@]12CCC(=O)C=C1CC[C@@H]1[C@@H]2CC[C@@]2(C)[C@H]1CC[C@]2(C)O", "values": [
      {"measurement": "outcome", "setting": "[3]", "value": "inactive"}
    ]},
    {"compound": "ClC1=C(Cl)[C@]2(Cl)[C@@H]3[C@H]4C[C@H]([C@@H]5O[C@H]45)[C@@H]3[C@@]1(Cl)C2(Cl)Cl", "values": [
      {"measurement": "outcome", "setting": "[6]", "value": "inactive"}
    ]},
    {"compound": "Oc1ccc(Cl)cc1Cl", "values": [
      {"measurement": "outcome", "setting": "[1]", "value": "inactive"}
    ]},
    {"compound": "CC(C)C(=O)OCC(C)(C)C(OC(=O)C(C)C)C(C)C", "note": "(configuration not stated)", "values": [
      {"measurement": "outcome", "setting": "[2]", "value": "inactive"}
    ]},
    {"compound": "CC(C)(O)C(=O)Nc1ccc([N+](=O)[O-])c(C(F)(F)F)c1", "values": [
      {"measurement": "AC50", "setting": "[1]", "value": "19.2 µM (active)"}
    ]},
    {"compound": "Cc1cc(-c2ccc(N)c(C)c2)ccc1N", "values": [
      {"measurement": "outcome", "setting": "[8]", "value": "inactive"}
    ]},
    {"compound": "COc1ccc(O)c(C(C)(C)C)c1", "values": [
      {"measurement": "AC50", "setting": "[1]", "value": "13.2 µM (active)"},
      {"measurement": "outcome", "setting": "[9]", "value": "inactive"},
      {"measurement": "outcome", "setting": "[4]", "value": "inactive"},
      {"measurement": "AC50", "setting": "[5]", "value": "18.8 µM (active)"}
    ]},
    {"compound": "Cc1cc(O)ccc1Cl", "values": [
      {"measurement": "AC50", "setting": "[1]", "value": "9.65 µM (active)"}
    ]},
    {"compound": "Clc1ccc(C(c2ccccc2Cl)C(Cl)(Cl)Cl)cc1", "note": "(configuration not stated)", "values": [
      {"measurement": "outcome", "setting": "[3]", "value": "inactive"}
    ]},
    {"compound": "CCCCCCCCCC[N+](C)(C)CCCCCCCCCC", "values": [
      {"measurement": "AC50", "setting": "[10]", "value": "7.2 µM (active)"},
      {"measurement": "AC50", "setting": "[1]", "value": "21.1 µM (active)"},
      {"measurement": "AC50", "setting": "[3]", "value": "4.3 µM (active)"},
      {"measurement": "AC50", "setting": "[5]", "value": "21.9 µM (active)"}
    ]},
    {"compound": "Nc1ccc(-c2ccc(N)cc2)cc1", "values": [
      {"measurement": "outcome", "setting": "[7]", "value": "inactive"}
    ]},
    {"compound": "CC1=C2C[C@H]3[C@@H](CC=C4C[C@@H](O)CC[C@@]43C)[C@@H]2CC[C@]12O[C@@H]1C[C@H](C)CN[C@H]1[C@H]2C", "values": [
      {"measurement": "outcome", "setting": "[5]", "value": "inactive"},
      {"measurement": "outcome", "setting": "[7]", "value": "inactive"}
    ]},
    {"compound": "NS(=O)(=O)C(F)(F)C(F)(F)C(F)(F)C(F)(F)C(F)(F)C(F)(F)C(F)(F)C(F)(F)F", "values": [
      {"measurement": "outcome", "setting": "[3]", "value": "inactive"},
      {"measurement": "outcome", "setting": "[6]", "value": "inactive"}
    ]},
    {"compound": "CCOC(=O)C(O)(c1ccc(Cl)cc1)c1ccc(Cl)cc1", "values": [
      {"measurement": "AC50", "setting": "[10]", "value": "7.46 µM (active)"}
    ]},
    {"compound": "Oc1ccc(C(c2ccc(O)cc2)(C(F)(F)F)C(F)(F)F)cc1", "values": [
      {"measurement": "AC50", "setting": "[1]", "value": "1.39 µM (active)"},
      {"measurement": "AC50", "setting": "[9]", "value": "38.1 µM (active)"},
      {"measurement": "AC50", "setting": "[3]", "value": "4.93 µM (active)"},
      {"measurement": "AC50", "setting": "[5]", "value": "11.7 µM (active)"},
      {"measurement": "AC50", "setting": "[7]", "value": "41.2 µM (active)"}
    ]},
    {"compound": "CCC(C)(c1ccc(O)cc1)c1ccc(O)cc1", "values": [
      {"measurement": "AC50", "setting": "[1]", "value": "16.9 µM (active)"},
      {"measurement": "AC50", "setting": "[3]", "value": "9.36 µM (active)"},
      {"measurement": "AC50", "setting": "[5]", "value": "16.5 µM (active)"}
    ]},
    {"compound": "CCOP(=S)(OCC)SCSC(C)(C)C", "values": [
      {"measurement": "outcome", "setting": "[1]", "value": "inactive"}
    ]}
  ]
}
